# Residue numbers refer to the chain shown, from its start.
# Legend:
# Assay in all cases: PBM; 200 nM protein, PBS
# Conditions in all cases: dsDNA, one strand shown
# HOXB4 [1] = biological target: HOXB4 (Homo sapiens, UniProt P17483 148-234)
# SHOX [2] = biological target: SHOX (Homo sapiens, UniProt O15266 103-189)
# HOXB4 [3] = biological target: HOXB4 (Homo sapiens, UniProt P17483 148-234, V174I)
# ALX3 [4] = biological target: ALX3 (Homo sapiens, UniProt O95076 139-225, N203Q)
# SHOX [5] = biological target: SHOX (Homo sapiens, UniProt O15266 103-189, R173C)
# Sequence of SHOX (Homo sapiens, UniProt O15266 103-189, R173C) (O15266 103-189 R173C): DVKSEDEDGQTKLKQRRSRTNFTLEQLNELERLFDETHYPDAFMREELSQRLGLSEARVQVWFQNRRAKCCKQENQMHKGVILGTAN
# ALX3 [6] = biological target: ALX3 (Homo sapiens, UniProt O95076 139-225)
# Sequence of ALX3 (Homo sapiens, UniProt O95076 139-225) (O95076 139-225): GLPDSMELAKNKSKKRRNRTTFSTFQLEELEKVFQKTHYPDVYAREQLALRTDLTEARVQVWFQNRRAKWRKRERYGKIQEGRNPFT
# ALX3 [7] = biological target: ALX3 (Homo sapiens, UniProt O95076 139-225, L168Q)
# Sequence of ALX3 (Homo sapiens, UniProt O95076 139-225, L168Q) (O95076 139-225 L168Q): as the sequence (O95076 139-225) above, with L30Q counted along it
# ALX3 [8] = biological target: ALX3 (Homo sapiens, UniProt O95076 139-225, L168V)
# Sequence of ALX3 (Homo sapiens, UniProt O95076 139-225, L168V) (O95076 139-225 L168V): as the sequence (O95076 139-225) above, with L30V counted along it
# NKX3-2 [9] = biological target: NKX3-2 (Homo sapiens, UniProt P78367 192-278, P234S)
# Sequence of NKX3-2 (Homo sapiens, UniProt P78367 192-278, P234S) (P78367 192-278 P234S): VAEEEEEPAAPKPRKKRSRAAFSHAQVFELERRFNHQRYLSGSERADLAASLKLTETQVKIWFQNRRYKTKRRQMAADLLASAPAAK
# ALX3 [10] = biological target: ALX3 (Homo sapiens, UniProt O95076 139-225, N203S)
# Sequence of ALX3 (Homo sapiens, UniProt O95076 139-225, N203S) (O95076 139-225 N203S): as the sequence (O95076 139-225) above, with N65S counted along it
# NKX3-2 [11] = biological target: NKX3-2 (Homo sapiens, UniProt P78367 192-278)
# Sequence of NKX3-2 (Homo sapiens, UniProt P78367 192-278) (P78367 192-278): as the sequence (P78367 192-278 P234S) above, with S43P counted along it
# CRX [12] = biological target: CRX (Homo sapiens, UniProt O43186 26-111)
# Sequence of CRX (Homo sapiens, UniProt O43186 26-111) (O43186 26-111): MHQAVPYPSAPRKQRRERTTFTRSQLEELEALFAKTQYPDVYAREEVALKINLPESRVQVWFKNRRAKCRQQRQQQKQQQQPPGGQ
# CRX [13] = biological target: CRX (Homo sapiens, UniProt O43186 26-111, E42D)
# Sequence of CRX (Homo sapiens, UniProt O43186 26-111, E42D) (O43186 26-111 E42D): as the sequence (O43186 26-111) above, with E17D counted along it
# CRX [14] = biological target: CRX (Homo sapiens, UniProt O43186 26-111, R41L)
# Sequence of CRX (Homo sapiens, UniProt O43186 26-111, R41L) (O43186 26-111 R41L): as the sequence (O43186 26-111) above, with R16L counted along it
# ALX4 [15] = biological target: ALX4 (Homo sapiens, UniProt Q9H161 200-286)
# Sequence of ALX4 (Homo sapiens, UniProt Q9H161 200-286) (Q9H161 200-286): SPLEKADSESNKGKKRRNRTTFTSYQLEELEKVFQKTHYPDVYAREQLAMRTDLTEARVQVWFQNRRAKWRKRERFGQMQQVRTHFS
# ALX4 [16] = biological target: ALX4 (Homo sapiens, UniProt Q9H161 200-286, Q225E)
# Sequence of ALX4 (Homo sapiens, UniProt Q9H161 200-286, Q225E) (Q9H161 200-286 Q225E): as the sequence (Q9H161 200-286) above, with Q26E counted along it
# NKX2-6 [17] = biological target: T1, NKX2-6 (Homo sapiens, UniProt A6NCS4 118-204)
# T1 sequence: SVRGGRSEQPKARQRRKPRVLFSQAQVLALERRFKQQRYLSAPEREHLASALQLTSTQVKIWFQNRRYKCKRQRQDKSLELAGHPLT
# NKX2-6 [18] = biological target: T2, NKX2-6 (Homo sapiens, UniProt A6NCS4 118-204, F151L)
# T2 sequence: T1 sequence with F34L
# HESX1 [19] = biological target: HESX1 (Homo sapiens, UniProt Q9UBX0 95-180, R165K)
# Sequence of HESX1 (Homo sapiens, UniProt Q9UBX0 95-180, R165K) (Q9UBX0 95-180 R165K): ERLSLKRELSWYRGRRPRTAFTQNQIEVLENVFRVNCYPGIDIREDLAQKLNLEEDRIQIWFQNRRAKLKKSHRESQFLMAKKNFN
# HESX1 [20] = biological target: HESX1 (Homo sapiens, UniProt Q9UBX0 95-180)
# Sequence of HESX1 (Homo sapiens, UniProt Q9UBX0 95-180) (Q9UBX0 95-180): as the sequence (Q9UBX0 95-180 R165K) above, with K71R counted along it
# HESX1 [21] = biological target: HESX1 (Homo sapiens, UniProt Q9UBX0 95-180, F115L)
# Sequence of HESX1 (Homo sapiens, UniProt Q9UBX0 95-180, F115L) (Q9UBX0 95-180 F115L): as the sequence (Q9UBX0 95-180 R165K) above, with F21L, K71R counted along it
# HESX1 [22] = biological target: HESX1 (Homo sapiens, UniProt Q9UBX0 95-180, P111T)
# Sequence of HESX1 (Homo sapiens, UniProt Q9UBX0 95-180, P111T) (Q9UBX0 95-180 P111T): as the sequence (Q9UBX0 95-180 R165K) above, with P17T, K71R counted along it
# HESX1 [23] = biological target: HESX1 (Homo sapiens, UniProt Q9UBX0 95-180, R109Q)
# Sequence of HESX1 (Homo sapiens, UniProt Q9UBX0 95-180, R109Q) (Q9UBX0 95-180 R109Q): as the sequence (Q9UBX0 95-180 R165K) above, with R15Q, K71R counted along it
# VAX1 [24] = biological target: VAX1 (Homo sapiens, UniProt Q5SQQ9 86-172)
# Sequence of VAX1 (Homo sapiens, UniProt Q5SQQ9 86-172) (Q5SQQ9 86-172): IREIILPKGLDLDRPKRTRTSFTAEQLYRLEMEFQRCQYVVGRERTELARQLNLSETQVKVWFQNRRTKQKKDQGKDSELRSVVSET
# VAX1 [25] = biological target: VAX1 (Homo sapiens, UniProt Q5SQQ9 86-172, T142I)
# Sequence of VAX1 (Homo sapiens, UniProt Q5SQQ9 86-172, T142I) (Q5SQQ9 86-172 T142I): as the sequence (Q5SQQ9 86-172) above, with T57I counted along it
# VAX1 [26] = biological target: VAX1 (Homo sapiens, UniProt Q5SQQ9 86-172, K157R)
# Sequence of VAX1 (Homo sapiens, UniProt Q5SQQ9 86-172, K157R) (Q5SQQ9 86-172 K157R): as the sequence (Q5SQQ9 86-172) above, with K72R counted along it
# HOXA4 [27] = biological target: HOXA4 (Homo sapiens, UniProt Q00056 201-287, W262R)
# Sequence of HOXA4 (Homo sapiens, UniProt Q00056 201-287, W262R) (Q00056 201-287 W262R): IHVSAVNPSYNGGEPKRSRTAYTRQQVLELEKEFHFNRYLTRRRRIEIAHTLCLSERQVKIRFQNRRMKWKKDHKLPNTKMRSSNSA
# HOXA2 [28] = biological target: HOXA2 (Homo sapiens, UniProt O43364 129-215, R185T)
# Sequence of HOXA2 (Homo sapiens, UniProt O43364 129-215, R185T) (O43364 129-215 R185T): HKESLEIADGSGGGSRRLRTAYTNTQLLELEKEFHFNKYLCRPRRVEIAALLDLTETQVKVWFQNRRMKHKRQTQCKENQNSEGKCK
# HOXA4 [29] = biological target: HOXA4 (Homo sapiens, UniProt Q00056 201-287, R217L)
# Sequence of HOXA4 (Homo sapiens, UniProt Q00056 201-287, R217L) (Q00056 201-287 R217L): as the sequence (Q00056 201-287 W262R) above, with R17L, R62W counted along it
# HOXA2 [30] = biological target: HOXA2 (Homo sapiens, UniProt O43364 129-215, R185K)
# Sequence of HOXA2 (Homo sapiens, UniProt O43364 129-215, R185K) (O43364 129-215 R185K): as the sequence (O43364 129-215 R185T) above, with T57K counted along it
# HOXA4 [31] = biological target: HOXA4 (Homo sapiens, UniProt Q00056 201-287)
# Sequence of HOXA4 (Homo sapiens, UniProt Q00056 201-287) (Q00056 201-287): as the sequence (Q00056 201-287 W262R) above, with R62W counted along it
# HOXA2 [32] = biological target: HOXA2 (Homo sapiens, UniProt O43364 129-215, Y150S)
# Sequence of HOXA2 (Homo sapiens, UniProt O43364 129-215, Y150S) (O43364 129-215 Y150S): as the sequence (O43364 129-215 R185T) above, with Y22S, T57R counted along it
# HOXA4 [33] = biological target: HOXA4 (Homo sapiens, UniProt Q00056 201-287, W262F)
# Sequence of HOXA4 (Homo sapiens, UniProt Q00056 201-287, W262F) (Q00056 201-287 W262F): as the sequence (Q00056 201-287 W262R) above, with R62F counted along it
# HOXA2 [34] = biological target: HOXA2 (Homo sapiens, UniProt O43364 129-215)
# Sequence of HOXA2 (Homo sapiens, UniProt O43364 129-215) (O43364 129-215): as the sequence (O43364 129-215 R185T) above, with T57R counted along it
# Sequence of HOXB4 (Homo sapiens, UniProt P17483 148-234, V174I) (P17483 148-234 V174I): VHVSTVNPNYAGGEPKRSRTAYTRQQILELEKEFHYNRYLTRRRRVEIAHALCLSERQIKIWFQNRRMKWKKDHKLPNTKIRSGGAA
# Sequence of HOXB4 (Homo sapiens, UniProt P17483 148-234) (P17483 148-234): as the sequence (P17483 148-234 V174I) above, with I27V counted along it
# Sequence of SHOX (Homo sapiens, UniProt O15266 103-189) (O15266 103-189): as the sequence (O15266 103-189 R173C) above, with C71R counted along it
# Sequence of ALX3 (Homo sapiens, UniProt O95076 139-225, N203Q) (O95076 139-225 N203Q): as the sequence (O95076 139-225) above, with N65Q counted along it
sequence,measurement,setting,value
GACTGGCC,binding signal,HOXB4 [1],"7.7 upbm affinity estimate (log intensity, higher = more binding, comparable within an allelic series)"
same,binding signal,SHOX [2],"7.34 upbm affinity estimate (log intensity, higher = more binding, comparable within an allelic series)"
same,binding signal,HOXB4 [3],"7.58 upbm affinity estimate (log intensity, higher = more binding, comparable within an allelic series)"
same,binding signal,ALX3 [4],"7.82 upbm affinity estimate (log intensity, higher = more binding, comparable within an allelic series)"
same,binding signal,SHOX [5],"7.31 upbm affinity estimate (log intensity, higher = more binding, comparable within an allelic series)"
same,binding signal,ALX3 [6],"7.84 upbm affinity estimate (log intensity, higher = more binding, comparable within an allelic series)"
same,binding signal,ALX3 [7],"7.72 upbm affinity estimate (log intensity, higher = more binding, comparable within an allelic series)"
same,binding signal,ALX3 [8],"7.77 upbm affinity estimate (log intensity, higher = more binding, comparable within an allelic series)"
same,binding signal,NKX3-2 [9],"10.5 upbm affinity estimate (log intensity, higher = more binding, comparable within an allelic series)"
same,binding signal,ALX3 [10],"7.91 upbm affinity estimate (log intensity, higher = more binding, comparable within an allelic series)"
same,binding signal,NKX3-2 [11],"10.5 upbm affinity estimate (log intensity, higher = more binding, comparable within an allelic series)"
GCCCAGAC,binding signal,HOXB4 [1],"7.49 upbm affinity estimate (log intensity, higher = more binding, comparable within an allelic series)"
same,binding signal,CRX [12],"8.35 upbm affinity estimate (log intensity, higher = more binding, comparable within an allelic series)"
same,binding signal,HOXB4 [3],"7.68 upbm affinity estimate (log intensity, higher = more binding, comparable within an allelic series)"
same,binding signal,CRX [13],"8.45 upbm affinity estimate (log intensity, higher = more binding, comparable within an allelic series)"
same,binding signal,CRX [14],"8.39 upbm affinity estimate (log intensity, higher = more binding, comparable within an allelic series)"
AGCCTGGG,binding signal,HOXB4 [1],"7.59 upbm affinity estimate (log intensity, higher = more binding, comparable within an allelic series)"
same,binding signal,SHOX [2],"7.06 upbm affinity estimate (log intensity, higher = more binding, comparable within an allelic series)"
same,binding signal,ALX4 [15],"7.98 upbm affinity estimate (log intensity, higher = more binding, comparable within an allelic series)"
same,binding signal,ALX4 [16],"8.23 upbm affinity estimate (log intensity, higher = more binding, comparable within an allelic series)"
same,binding signal,HOXB4 [3],"7.58 upbm affinity estimate (log intensity, higher = more binding, comparable within an allelic series)"
same,binding signal,NKX2-6 [17],"8.48 upbm affinity estimate (log intensity, higher = more binding, comparable within an allelic series)"
same,binding signal,SHOX [5],"7.22 upbm affinity estimate (log intensity, higher = more binding, comparable within an allelic series)"
same,binding signal,NKX2-6 [18],"9.24 upbm affinity estimate (log intensity, higher = more binding, comparable within an allelic series)"
CATTAGGG,binding signal,HESX1 [19],"8.41 upbm affinity estimate (log intensity, higher = more binding, comparable within an allelic series)"
same,binding signal,HESX1 [20],"8.4 upbm affinity estimate (log intensity, higher = more binding, comparable within an allelic series)"
same,binding signal,HESX1 [21],"6.71 upbm affinity estimate (log intensity, higher = more binding, comparable within an allelic series)"
AACCTATT,binding signal,HESX1 [19],"8.08 upbm affinity estimate (log intensity, higher = more binding, comparable within an allelic series)"
same,binding signal,HESX1 [20],"8.17 upbm affinity estimate (log intensity, higher = more binding, comparable within an allelic series)"
same,binding signal,HESX1 [22],"7.48 upbm affinity estimate (log intensity, higher = more binding, comparable within an allelic series)"
CAAGCTCA,binding signal,HESX1 [19],"6.51 upbm affinity estimate (log intensity, higher = more binding, comparable within an allelic series)"
same,binding signal,HESX1 [20],"6.47 upbm affinity estimate (log intensity, higher = more binding, comparable within an allelic series)"
same,binding signal,HESX1 [23],"6.46 upbm affinity estimate (log intensity, higher = more binding, comparable within an allelic series)"
same,binding signal,HESX1 [22],"6.46 upbm affinity estimate (log intensity, higher = more binding, comparable within an allelic series)"
same,binding signal,HESX1 [21],"6.53 upbm affinity estimate (log intensity, higher = more binding, comparable within an allelic series)"
CATAATAC,binding signal,HESX1 [19],"7.93 upbm affinity estimate (log intensity, higher = more binding, comparable within an allelic series)"
same,binding signal,HESX1 [20],"8.07 upbm affinity estimate (log intensity, higher = more binding, comparable within an allelic series)"
same,binding signal,VAX1 [24],"10.4 upbm affinity estimate (log intensity, higher = more binding, comparable within an allelic series)"
same,binding signal,VAX1 [25],"10 upbm affinity estimate (log intensity, higher = more binding, comparable within an allelic series)"
same,binding signal,VAX1 [26],"10.1 upbm affinity estimate (log intensity, higher = more binding, comparable within an allelic series)"
CGATATTA,binding signal,HESX1 [19],"8.16 upbm affinity estimate (log intensity, higher = more binding, comparable within an allelic series)"
same,binding signal,HESX1 [20],"8.27 upbm affinity estimate (log intensity, higher = more binding, comparable within an allelic series)"
same,binding signal,HESX1 [22],"7.74 upbm affinity estimate (log intensity, higher = more binding, comparable within an allelic series)"
AATCATTA,binding signal,HOXB4 [1],"13.2 upbm affinity estimate (log intensity, higher = more binding, comparable within an allelic series)"
same,binding signal,CRX [12],"10.5 upbm affinity estimate (log intensity, higher = more binding, comparable within an allelic series)"
same,binding signal,HOXA4 [27],"10.7 upbm affinity estimate (log intensity, higher = more binding, comparable within an allelic series)"
same,binding signal,HOXA2 [28],"12.4 upbm affinity estimate (log intensity, higher = more binding, comparable within an allelic series)"
same,binding signal,HOXA4 [29],"12.3 upbm affinity estimate (log intensity, higher = more binding, comparable within an allelic series)"
same,binding signal,HOXB4 [3],"13.8 upbm affinity estimate (log intensity, higher = more binding, comparable within an allelic series)"
same,binding signal,CRX [13],"10.3 upbm affinity estimate (log intensity, higher = more binding, comparable within an allelic series)"
same,binding signal,HOXA2 [30],"13.2 upbm affinity estimate (log intensity, higher = more binding, comparable within an allelic series)"
same,binding signal,HOXA4 [31],"13.9 upbm affinity estimate (log intensity, higher = more binding, comparable within an allelic series)"
same,binding signal,VAX1 [24],"12.7 upbm affinity estimate (log intensity, higher = more binding, comparable within an allelic series)"
same,binding signal,VAX1 [25],"12.6 upbm affinity estimate (log intensity, higher = more binding, comparable within an allelic series)"
same,binding signal,HOXA2 [32],"10.8 upbm affinity estimate (log intensity, higher = more binding, comparable within an allelic series)"
same,binding signal,CRX [14],"9.82 upbm affinity estimate (log intensity, higher = more binding, comparable within an allelic series)"
same,binding signal,HOXA4 [33],"11.6 upbm affinity estimate (log intensity, higher = more binding, comparable within an allelic series)"
same,binding signal,HOXA2 [34],"12.1 upbm affinity estimate (log intensity, higher = more binding, comparable within an allelic series)"
same,binding signal,VAX1 [26],"12.4 upbm affinity estimate (log intensity, higher = more binding, comparable within an allelic series)"
TGTGATAA,binding signal,HESX1 [19],"7.98 upbm affinity estimate (log intensity, higher = more binding, comparable within an allelic series)"
same,binding signal,HESX1 [20],"8.21 upbm affinity estimate (log intensity, higher = more binding, comparable within an allelic series)"
same,binding signal,HESX1 [22],"7.65 upbm affinity estimate (log intensity, higher = more binding, comparable within an allelic series)"
ATTCATAA,binding signal,HESX1 [19],"7.97 upbm affinity estimate (log intensity, higher = more binding, comparable within an allelic series)"
same,binding signal,HESX1 [20],"8.03 upbm affinity estimate (log intensity, higher = more binding, comparable within an allelic series)"
same,binding signal,HESX1 [22],"7.62 upbm affinity estimate (log intensity, higher = more binding, comparable within an allelic series)"
ACTATAGA,binding signal,HESX1 [19],"7.13 upbm affinity estimate (log intensity, higher = more binding, comparable within an allelic series)"
same,binding signal,HESX1 [20],"7.13 upbm affinity estimate (log intensity, higher = more binding, comparable within an allelic series)"
same,binding signal,HESX1 [22],"7.02 upbm affinity estimate (log intensity, higher = more binding, comparable within an allelic series)"
ATTAGTGC,binding signal,HESX1 [19],"9.5 upbm affinity estimate (log intensity, higher = more binding, comparable within an allelic series)"
same,binding signal,HESX1 [20],"9.81 upbm affinity estimate (log intensity, higher = more binding, comparable within an allelic series)"
same,binding signal,HESX1 [22],"8.71 upbm affinity estimate (log intensity, higher = more binding, comparable within an allelic series)"
same,binding signal,HESX1 [21],"6.94 upbm affinity estimate (log intensity, higher = more binding, comparable within an allelic series)"
ATGTATAA,binding signal,HESX1 [19],"7.77 upbm affinity estimate (log intensity, higher = more binding, comparable within an allelic series)"
same,binding signal,HESX1 [20],"7.72 upbm affinity estimate (log intensity, higher = more binding, comparable within an allelic series)"
same,binding signal,HESX1 [22],"7.36 upbm affinity estimate (log intensity, higher = more binding, comparable within an allelic series)"

# From PMC11006913
